SIRT5 inh = inhibitors of human sirtuin-5 desuccinylase; Q9NXA8; inhibition, % at 15 µM; Purified SirT5, succinyl-peptide AMC, trypsin-coupled fluorescence; AID 652115; 330,000 tested, 1.1% active; in the data active = inhibition above about 15%
FGF22 binding = binders of recombinant human FGF22 by thermal shift; Q9HCT0; SYPRO orange fluorescence; percent of sucrose octasulfate shift, DMSO zero; activity (Tm shift, normalised), % at 9.99 µM; 340,000 tested, 1.5% active; AID 651658;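 active = mean Tm shift, scaled 0 neutral to 100 positive control, at about 1.3% or above, every replicate too, limit read from the data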
Target sequence (Q9HCT0 whole entry, looked up): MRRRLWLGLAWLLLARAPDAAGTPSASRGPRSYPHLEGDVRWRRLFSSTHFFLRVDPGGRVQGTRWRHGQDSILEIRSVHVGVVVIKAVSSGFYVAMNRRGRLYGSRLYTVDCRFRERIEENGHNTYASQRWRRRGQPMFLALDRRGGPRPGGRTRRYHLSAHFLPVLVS
Casp6 inh = blocks human caspase-6 cleavage activity | P55212 | AID 686996 | inhibition, % at 12.5 µM | purified caspase-6, Z-VEID-R110 cleavage fluorescence | 350,000 tested, 0.53% active;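 active = mean inhibition across replicates at least about 35%, with every replicate also reaching that limit, limit read from the data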;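 note: 0% = median of neutral control wells and 100% = no fluorescence left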
Target sequence (P55212 24-179 limits assumed): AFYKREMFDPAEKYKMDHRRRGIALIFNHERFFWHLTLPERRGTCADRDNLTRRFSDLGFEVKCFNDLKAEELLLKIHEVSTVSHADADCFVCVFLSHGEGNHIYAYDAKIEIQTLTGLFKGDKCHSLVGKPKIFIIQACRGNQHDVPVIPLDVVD
Target sequence (P55212 194-293 limits assumed): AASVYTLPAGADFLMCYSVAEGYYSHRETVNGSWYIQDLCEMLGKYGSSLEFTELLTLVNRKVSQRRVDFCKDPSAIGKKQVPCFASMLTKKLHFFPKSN
ERAP1 HTS inh = ERAP1 (human) enzyme inhibition; Q9NZ08; recombinant ERAP1, Leu-AMC fluorescence, 60 min; inhibition, % at 10.7 µM; 340,000 tested, 0.15% active; AID 652197;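 active = mean replicate inhibition of at least 30%, or all replicates individually reaching that 30% level; inactive = mean below 30% and not every replicate reaching it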;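 note: 0% = neutral control wells and 100% = L-leucinethiol positive control wells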
GSIS activator = primary screen for activators of insulin secretion dependent on glucose, INS-1E cells, GLuc reporter luminescence. INS-1E GLuc reporter insulin secretion, 2-3 h. activation, % at 16.6 µM. 370,000 tested, 0.61% active;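 active = lowest replicate activation of at least 40%, so every replicate reaches that level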;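 note: 0% = median of neutral control wells and 100% = median of IBMX positive control wells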
Numbers without * were called inactive; nt = no result given; ! = not active in a repeat. Most compounds without a hit are left out; they make up all but 3.3% or so of the library.

SMILES	SIRT5 inh	FGF22 binding	Casp6 inh	ERAP1 HTS inh	GSIS activator
O=C1CCCN1Cc1ccccc1	-2	0	-3	0	23
COc1ccccc1CN1C[C@H](C)[C@@H](OC)CN(C)C(=O)c2cc(NC(C)=O)ccc2OC[C@@H]1C	2	0	nt	nt	1
CC(=O)N(C1CC(C)C(C#N)(C#N)C1(C#N)C#N)N(C)C (centres undefined)	9	0	7	2	167*
COc1ccc2nc(-c3ccccc3)[nH]c2c1	nt	nt	nt	nt	1
CCOc1cc(N2CCOCC2)c(OCC)cc1NC(=O)C(C)C	1	0	-1	-1	0
CC(=O)Nc1ccc(/C=N/NC(=O)c2cc(-c3ccco3)nc3ccccc23)cc1	8	0	2	0	-15
CC(C)CC#Cc1ccc([C@@H]2[C@H]3CN(C(=O)Nc4ccccc4)CCCCN3[C@H]2CO)cc1	16*	-1	1	-2	-10
CCC(C)N(C(=O)CSc1ccc(NC(C)=O)cc1)C1CCS(=O)(=O)C1 (centres undefined)	-9	43*	1	3	5
O=C(Nc1ccccc1)N1CC(=O)N2[C@H](CO)[C@@H](c3ccc(C#CC4CCCCC4)cc3)[C@@H]2C1	16*	nt	1	1	-11
CCC(=O)N(C)C[C@@H]1Oc2ncc(-c3ccc(F)cc3)cc2C(=O)N([C@H](C)CO)C[C@H]1C	1	0	3	0	8
CC(=O)NS(=O)(=O)c1ccc(NC(=S)NC(=O)C2CCC2)cc1	-1	0	-2	2	7
O=C(C[C@H]1CC[C@@H](NS(=O)(=O)c2ccc(F)cc2)[C@H](CO)O1)NCc1ccccc1F	-4	nt	4	-3	6
COc1ccc2nc(N3C(=O)C(O)=C(C(=O)c4ccco4)C3c3ccc(C)o3)sc2c1 (centres undefined)	5	nt	33	7	-34
C[C@H](CO)N1C[C@H](C)[C@H](CN(C)Cc2ccccc2)Oc2ccc(NS(=O)(=O)c3cn(C)cn3)cc2C1=O	-1	0	0	-1	5
CCOc1ccc(N(Cc2ccc(OC)cc2)C(=O)c2ccco2)cc1	0	0	2	-1	-5
COc1ccc(S(=O)(=O)N2CCCCN3[C@H](C2)[C@H](c2ccc(C#CC(C)C)cc2)[C@@H]3CO)cc1	16*	-1	-5	0	-14
CC(=O)Nc1ccc(NC(=O)c2nc(S(=O)(=O)Cc3ccccc3)ncc2Cl)cc1	-3	0	9	-1	60*
O=C(/C=C/c1ccco1)N1CCCC(c2ccccc2)C1 (centres undefined)	0	44*	-3	-7	-1
COc1ccccc1/C=C/C(=O)OCC(=O)Nc1ccccc1Sc1ccccc1	18*	0	-2	-2	-1
O=C1CNC(=O)/C1=C/c1ccc(Br)cc1	25*	0	2	2	-3
C[C@H]1CN([C@@H](C)CO)C(=O)c2cc(NS(=O)(=O)c3ccc(Cl)cc3)ccc2O[C@@H]1CN(C)C(=O)Nc1ccccc1	nt	0	3	2	-23
CC(C)NC(=O)N(C)C[C@@H]1OCCCC[C@@H](C)Oc2ccc(NS(=O)(=O)c3ccc(Cl)cc3)cc2C(=O)N([C@H](C)CO)C[C@H]1C	5	0	3	-2	-13
CC(C)NC(=O)NC(=O)COC(=O)c1ccccc1O	1	0	3	1	0
C[C@H]1CN([C@@H](C)CO)C(=O)c2cc(NC(=O)Nc3ccc(C(F)(F)F)cc3)ccc2O[C@H]1CN(C)S(=O)(=O)c1ccc(Cl)cc1	23*	0	-1	0	1
O=C(CNC(=O)c1ccccc1)OCC(=O)N1N=C(c2ccc(Cl)cc2)CC1c1ccco1 (centres undefined)	-1	43*	-1	0	-12
SMILES	SIRT5 inh	FGF22 binding	Casp6 inh	ERAP1 HTS inh	GSIS activator
N[C@@H](CO)c1nnc([C@H](Cc2ccc(O)cc2)NC(=O)C2CCNCC2)o1	28*	0	-10	-3	22
CCCc1cc(=O)oc2cc(C)cc(OCC(=O)Nc3ccccn3)c12	-5	0	2	1	17
CCc1cccc(NC(=O)c2cc(S(=O)(=O)N3CCCCC3)ccc2N2CCOCC2)c1	nt	43*	-4	1	nt
Cc1ccc(S(=O)(=O)N(C)C[C@H]2OCCCC[C@@H](C)Oc3ccc(NS(=O)(=O)c4ccc(Cl)cc4)cc3C(=O)N([C@H](C)CO)C[C@H]2C)cc1	29*	0	2	-1	-1
Cc1noc(C)c1C(=O)N(C)C[C@H]1OCc2ccccc2-c2c(n(C)c3ccccc23)C(=O)N([C@H](C)CO)C[C@H]1C	-11	0	-1	-1	3
C[C@H](CO)N1C[C@H](C)[C@@H](CN(C)C(=O)c2ccc(N3CCN(C)CC3)cc2)OCc2cnnn2CCCC1=O	33*!	0	-4	1	0
CCCNC(=O)N1[C@@H]2CN(C(=O)CC)c3ccccc3[C@@H]2[C@@H]1CO	nt	nt	nt	nt	7
CCCC(=O)Nc1ccc2c(c1)C(=O)N(C)C[C@H](OC)[C@@H](C)CN(C(=O)CC)[C@H](C)CO2	nt	nt	nt	nt	-1
C[C@@H]1CN([C@@H](C)CO)C(=O)c2cccc(NC(=O)C3CCOCC3)c2O[C@H]1CN(C)C	1	0	1	1	18
C[C@H](CO)N1C[C@H](C)[C@@H](CN(C)Cc2ccc(-c3ccccc3)cc2)Oc2ncc(C#C[C@@H](C)O)cc2C1=O	17*!	0	-7	0	-8
CNC(=O)C[C@@H]1CC[C@@H]2[C@H](COc3ccc(NC(=O)c4cc(F)cc(F)c4)cc3C(=O)N2C)O1	16*	0	1	-3	-1
Cc1cccc(S(=O)(=O)N2CC[C@@H]3[C@@H](CO)N(C)c4ccc(-c5ccc(C#N)cc5)cc4[C@@H]32)c1	-1	0	0	1	-31
Cc1ccc(C[n+]2cc(-c3ccc(Cl)cc3)n3c2CCC3)cc1	-3	0	0	2	-47
COc1ccccc1NC(=O)N(C)C[C@H]1Oc2ncc(C#CC(C)C)cc2C(=O)N([C@@H](C)CO)C[C@@H]1C	16*	0	1	0	-8
O=C(N/N=C/c1ccncc1)c1cc([N+](=O)[O-])cc([N+](=O)[O-])c1	nt	nt	nt	nt	9
CN(Cc1ccco1)C(=O)CSc1nn2c(=O)c(C(C)(C)C)nnc2s1	3	0	43*	2	-4
CC(C)CC#Cc1ccc([C@H]2[C@@H](CO)N3C(=O)CN(C(=O)NC(C)C)C[C@@H]23)cc1	nt	nt	nt	nt	-5
O=C(C[C@H]1C/C=C\CC[C@H](Cc2ccc(F)cc2)C(=O)O[C@@H](c2ccccc2)CNC1=O)N[C@H](CO)Cc1ccccc1	nt	0	-2	nt	38
CC(=O)Nc1sc(N/N=C\c2cccc(Cl)c2)nc1-c1cccs1	nt	nt	nt	nt	68*
CCCCOC(=O)C1CN(c2ccccc2)N=C1C(C)=O (centres undefined)	-1	43*	-4	10	4
CCc1ccccc1NC(=S)NC1CC2CCC(C1)N2Cc1ccc(F)cc1 (centres undefined)	2	1.5*	1	-5	3
COc1ccc2c3c([nH]c2c1)[C@@H](CO)N(C(=O)c1cccnc1)CC31CN(Cc2cccnc2)C1	nt	0	0	-1	9
COc1ccc(-c2cccc(C(=O)Nc3ccc(C)cc3)c2)cc1	nt	nt	nt	nt	99*
